From PubChem
This is a sample that favours compounds with a hit; in the whole collection about 7.9% have one here.
HCV inhibitor: blocks hepatitis C virus | Huh7.5.1 HCVcc-Cre infection, luciferase reporter, 44 h | Potency, µM (series often up to 41.8 µM), for the others: top-dose activity change, negative = inhibition, most hits filed as inhibitors | hit rate 3.4% among 340,000; active = well fitted inhibition curve with a large enough effect; inconclusive = small, poorly fitted or top-dose-only effect, or another doubt; inactive = no such curve, though single readings can be large or run the other way; note: potency is the fitted concentration of half-maximal effect
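A cell-based infection assay in which seeded cells (1,000 per well) receive test compound after 4 h, are inoculated with HCVcc-Cre at approximately 0.5 moi, and are incubated 44 h before luminescence detection.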
FMDV inh: foot and mouth disease virus antiviral activity | hit rate 1.2% among 410,000 | FMDV antiviral cell-based qHTS | Potency, µM (doses to about 57.9 µM), without a hit: top-dose activity change, negative = inhibition, usual class: inhibitors; calls by dose curve; tested in HEK293T cells; note: read-out not given here; potency is the fitted concentration of half-maximal effect; nearly all actives have a fitted effect of over 45% in size
Marburg entry inh: Marburg virus entry inhibition; Marburg virus pseudotyped entry inhibition, cell reporter; Potency, µM (doses to about 37.8 µM), for inactives: top-dose activity change, negative = inhibition, most hits filed as inhibitors; hit rate 1.8% among 300,000; calls by dose curve; tested in HEK293 cells; note: potency is the fitted concentration of half-maximal effect
LASV entry inh: inhibitors of Lassa virus binding or cell entry; hit rate 1.2% among 300,000; Lassa virus pseudotype entry inhibition, cell reporter; Potency, µM (highest dose often 37.9 µM), inactives show at the top dose activity change, negative = inhibition, actives largely listed as inhibitors; calls by dose curve; tested in HEK293 cells; note: potency is the fitted concentration of half-maximal effect; nearly all actives have a fitted effect of over 50% in size
HCMV inh: blocks human cytomegalovirus replication; HFF cells, HCMV-luciferase reporter, 72 h; active compounds read low; activity change, negative = inhibition, % at 57.5 µM; hit rate 4.5% among 410,000; AID 1259415; in the data active = activity change below about -60%; inconclusive = no clear call, values can overlap the other calls; inactive = above about -39%
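Compounds were evaluated in HFFs infected with an HCMV luciferase reporter virus (MOI 1 PFU/cell). Luciferase in lysates collected 72 h post infection served as the replication measure.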
An asterisk follows results filed as active; ? = inconclusive; . = no result given; + = active, no number; ! = not active in a repeat; [ ] = dose if it differs, or a comment. % is set by controls: 0 for no effect and ±100 for the full control effect.

SMILES	HCV inhibitor	FMDV inh	Marburg entry inh	LASV entry inh	HCMV inh
N=c1c(S(=O)(=O)c2ccc(Cl)cc2)cc2c(=O)n3ccccc3nc2n1CCN1CCOCC1	13µM*	-11%	-20%	19%	-25
COC(=O)Cn1cc(/C=N/NC(=O)COc2cccc3cccnc23)c2ccccc21	2%	-14%	-2%	1%	-70*
Cn1c(Cc2ccccc2)[n+](C)c2ccccc21	?	-16%	-21%[46.1 µM]	.	-18
Cc1nc2ccccn2c1-c1csc(Nc2ccc(C(=O)O)cc2)n1	18%	12%	?	?	?
Cc1ccc(CN(Cc2cc3cccc(C)c3[nH]c2=O)C(=S)NCCCN(C)C)cc1	35µM*	-15%	4.5µM*	-12%	?
Cc1cc(NC(=O)c2ccno2)no1	6%	-24%	.	.	2
COc1ccccc1CNc1cccc(C)n1	.	-3%	.	.	-39
CCOc1ccc(CNC(=O)CCC(=O)N2CC(C)Sc3ccccc32)cc1 (stereo unspecified)	.	-6%	.	5%[46.1 µM]	-7
CC(C)CCn1c(=O)c(C(=O)Nc2ccccc2S(N)(=O)=O)c(O)c2ccccc21	?	-4%	?	?	-97*
O=C(CCl)Nc1cccc(S(=O)(=O)NC2=NCCC2)c1	13µM*	-25%	.	.	-100*
CCOC(=O)c1cc2c(=O)n3ccccc3nc2n(C)c1=NC(=O)c1c(-c2c(F)cccc2Cl)noc1C	?	-20%	?	1%	?
COc1cc(CN2CCC(C(=O)NC(c3ccc(F)cc3)c3ccc4ccccc4n3)CC2)cc(OC)c1 (stereo unspecified)	.	35µM*	.	.	-40
CC(=O)c1c(C)[nH]c(C(=O)OCc2ccccc2)c1C	?	4%	?	?	0
CCN(C(=O)c1cc(S(=O)(=O)N2CCc3ccccc32)cn1C)c1cccc(C)c1	.	-5%	.	?	-74*
COc1ccc(/C(C)=N/NC(=S)NCCc2ccccc2)cc1	-12%	-18%	?	?	-114*
O=C(Cn1c(=O)n(-c2ccccc2)c(=O)c2sc3ccccc3c21)NC1CCCC1	.	-19%	14%[46.1 µM]	30%[46.1 µM]	-23
CCCNC(=O)c1cc2n(n1)CCCN(Cc1ccc(F)cc1)C2=O	.	0%	-28%[46.1 µM]	.	6
Cc1ccc(NC(=O)CCCc2nnc3n(C)c(=O)c4sccc4n23)cc1F	.	1.3µM*	18%[46.1 µM]	?	-31
COc1ccccc1CNC(=O)CCn1c(=O)c2ccccc2n(CC(=O)Nc2cc(Cl)ccc2C)c1=O	.	-24%	?	-19%[46.1 µM]	?
Cc1cccc(-c2cccc(C(=O)N3CCc4c(cnc(C)c4CNC(=O)c4cncs4)C3)c2)c1	.	-19%	.	.	.
COc1cc(CNC(C)(C)CO)cc(Br)c1OCc1ccc(Cl)cc1Cl	10µM*	?	13µM*	?	-99*
CCC(C)Oc1cccc(C(=O)Nc2ccccc2N2CCOCC2)c1 (stereo unspecified)	7.1µM*	-5%	-13%	?	-27
COc1ccccc1-n1cc(CN2CCC3(CCC(CNC(=O)c4ccccc4)O3)CC2)cn1 (stereo unspecified)	.	16%	.	.	.
COc1ccc(/C=C2\SC(=S)N(CCC(=O)N3CCOCC3)C2=O)cc1	-27%	27%	-21%	16%	-11
CCOC(=O)c1cc2c(=O)n3ccccc3nc2n(C(C)C)c1=NC(=O)c1c(-c2c(F)cccc2Cl)noc1C	2µM*	-16%	?	?	-90*!
SMILES	HCV inhibitor	FMDV inh	Marburg entry inh	LASV entry inh	HCMV inh
COc1ccc(C(C)(O)c2nc(-c3ccccc3)cs2)cc1 (stereo unspecified)	.	-17%	.	.	-78*
COc1ccc(CCN(Cc2cccs2)S(=O)(=O)c2ccc(-n3cnnn3)cc2)cc1OC	11µM*	?	?	?	?
Cc1cccc(C(=O)Nc2cccc3cccnc23)c1	-5%	65%	.	.	120
Cc1cc(C)cc(NC(=S)/N=C(\N)Nc2nc(C)c3ccccc3n2)c1	?	?	?	6%	-79*
CC(C)c1nc(SCC(=O)N2CCCC2)c2ccccc2n1	?	-24%	23%	3%	-78*
Cc1ccc(C(=O)NCc2cccnc2)cc1S(=O)(=O)N1CCCCCC1	?	-27%	-31%	?	-22
O=C(/C=C/c1ccc(O)c(O)c1)NC(=O)c1ccccc1O	-29%	25%	.	.	64
CSCC(C)N1CCC(n2nccc2NC(=O)CCCc2ccccc2)CC1 (stereo unspecified)	6%	-8%	.	.	+
CC1CCCCN1S(=O)(=O)c1cccc2cccnc12 (stereo unspecified)	3%	1%	.	.	-22
COc1ccc(/C=N/NC(=O)c2nc(Cl)c(Cl)c(N)c2Cl)cc1COc1ccc(F)cc1F	11µM*	-23%	6%	?	44
Cn1c(=O)c2c(-c3ccccc3)n3c(c2n(C)c1=O)C(c1ccc([N+](=O)[O-])cc1)Nc1ccccc1-3 (stereo unspecified)	.	-29%	?	-24%[46.1 µM]	-68*
Cc1ccc(C2=NN(C(=O)CCC(=O)O)C(c3cn(-c4ccccc4)nc3-c3ccc(C)cc3)C2)cc1 (stereo unspecified)	0%	-24%	.	.	-60*
COC1=C(C)C(=O)C2=C(C1=O)C1C3CC4=C(C(=O)C(OC)=C(C)C4=O)C(CNC(=O)C(C)=O)N3C(C#N)C(C2)N1C (stereo unspecified)	?	?	?	?	-97*
C/C(=N\NC(=O)c1ccccc1OCCOc1ccccc1)c1ccccc1F	?	-21%	11µM*	?	10
COCCCNC(=O)CCCn1c(SCC(=O)c2ccc(Br)cc2)nc2c(sc3ccccc32)c1=O	.	-1%	-4%[46.1 µM]	12%[46.1 µM]	0
COc1ccc(-c2cc(C(F)(F)F)n3nc(C(=O)Nc4sc5c(c4C#N)CCC(C)C5)cc3n2)cc1OC (stereo unspecified)	.	6%	1%[46.1 µM]	-13%[46.1 µM]	-2
Nc1ccc(N2CCCCCC2)cc1	.	.	3%	.	.
Cc1ccc(-c2noc(C3CCN(S(=O)(=O)c4ccc5c(c4)OCCO5)CC3)n2)o1	13µM*	?	?	?	-96*
N#Cc1nc(-c2cccs2)oc1N1CCN(c2ccccc2)CC1	2.8µM*	-19%	?	-1%	1
Cc1cc(C)n(-c2nc(NCCN(C)C)c3c4c(sc3n2)COC(C)(C)C4)n1	?	-8%	7.1µM*	13µM*	?
Cc1cnc(-n2ncc(C(=O)NCc3ccccn3)c2C2CC2)nc1-c1cccs1	.	-11%	.	.	.
COC(/C(C)=C/C=C/C(C)=C/c1coc(C)n1)C(C)C1CC(O)C2(C)OC2C=CC(C)C2CC(CC(=O)O2)CC2OC2C(=O)O1 (stereo unspecified)	10%	-26%	6%	1%	-80*
Cc1cccc(C)c1OCc1cc(C(=O)N(Cc2c(C)nn(C)c2C)C2CC2)no1	10µM*	20µM*	.	.	0
CCCc1nc(NCc2ccccn2)c2nnn(Cc3ccccc3F)c2n1	?	25µM*	3%	2%	-33
COc1ccc(-c2cncnc2-c2ccc(OC)cc2O)cc1	-26%	?	.	.	-64*
CCOC(=O)C1=CCN(S(=O)(=O)c2ccccc2C)C1c1ccc(Cl)c(Cl)c1 (stereo unspecified)	.	-22%	.	.	-76*
